The values below come from PubChem BioAssay.

A number with no mark means an inactive call. No rule for the calls is given here.

The target in the assay is Pantothenate synthetase (Mycobacterium tuberculosis (strain ATCC 25618 / H37Rv)) (UniProt P9WIL5). Put plainly: Coupled enzyme confirmation of inhibitors against recombinant Mtb PanC (AID 375).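 Also: 0% = full reaction with vehicle and 100% = no enzyme background.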 As to conditions: coupled enzyme assay; at 10 µM, hits give high values.
Chain of Pantothenate synthetase (Mycobacterium tuberculosis (strain ATCC 25618 / H37Rv)) (P9WIL5 whole entry, looked up): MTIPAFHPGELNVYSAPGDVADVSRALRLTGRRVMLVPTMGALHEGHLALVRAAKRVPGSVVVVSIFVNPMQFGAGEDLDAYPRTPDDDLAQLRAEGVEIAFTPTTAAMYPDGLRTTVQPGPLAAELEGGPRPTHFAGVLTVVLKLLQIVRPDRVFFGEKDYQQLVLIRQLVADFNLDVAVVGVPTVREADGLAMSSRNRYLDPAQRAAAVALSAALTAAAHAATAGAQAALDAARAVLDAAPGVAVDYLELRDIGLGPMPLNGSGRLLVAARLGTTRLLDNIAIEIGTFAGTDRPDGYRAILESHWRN
As for `CCCc1cn(S(=O)(=O)c2ccc(OC)cc2OC)nc1N`, the inhibition was 0%. Then `CCOC(=O)c1ccc(S(=O)(=O)NC2CCCCCCC2)n1C`, with 0%; and `CCOC(=O)c1ccc(-n2c(=O)[nH]c3ccccc3c2=O)cc1`, with 2%.

As to `CC(C)(C)n1cnc2cc(NS(=O)(=O)c3ccc(Br)cc3)ccc21`, the inhibition is 7%. Take `O=C1CC(c2ccco2)CC(O)=C1C=NCCN1CCNCC1` (stereo not given): the inhibition was 0%. Consider `c1ccc(CNc2c3c(nc4ncnn24)CCCC3)nc1`, for which the inhibition is 0%.

For the compound `CNC(=O)OC(C)CNS(=O)(=O)c1ccc(C)cc1` (stereo not given), the inhibition is 0%. Consider `COc1cccc(C(=O)Nc2ccc(NC(=O)C(C)(C)C)cn2)c1`, for which the inhibition was 0%. For `C=CCn1c(SCC(=O)NCCCC)nc2scc(-c3ccco3)c2c1=O`, the inhibition was 0%. Then `Cc1cc(C(=O)CSCc2nnc3n(CCC(C)C)c(=O)c4ccccc4n23)c(C)n1C`, with 8%; and `Cc1nc2ccc(S(=O)(=O)NCC(=O)N(C)Cc3ccco3)cc2s1`, with 0%. The figure for `COCCn1c(SCc2csc(-c3ccccc3)n2)nc2ccccc21` is 5%; for `COc1cc(NS(=O)(=O)c2cccc3nsnc23)c(C(=O)O)cc1OC` it is 0%. For the compound `COc1ccc(CC(=O)OCc2nnc(C3COc4ccccc4O3)o2)cc1OC` (stereo not given), the inhibition is 0%.

`O=C(CCn1nc(-c2ccccc2)ccc1=O)N1CCCC1`: the inhibition is 0%. For the compound `COCCn1c(SCC(=O)N2CCc3ccccc32)nc2c(c1=O)SC(C)C2` (stereo not given), the inhibition is 1%. The figure for `COCCCC/C(=N\OCCN)c1ccc(C(F)(F)F)cc1` is 0%; for `CCN(CC)C(=O)c1ccc(O)c(OC)c1` it is 0%; for `CCOC(=O)c1ccccc1NC1c2ccccc2C(=O)N1C1CCN(C(=O)OCC)CC1` (stereo not given) it is 2%.

For `CCCNCC(O)COc1ccccc1C(=O)CCc1ccccc1` (stereo not given), the inhibition was 0%. On to `COc1ccc(CCNC(=O)C2CCN(Cc3nc(-c4cccc(Cl)c4)oc3C)CC2)cc1OC`, for which the inhibition is 0%. Then `Cc1ccc(NC(=O)Cn2cccc2)cc1Cl`, with 0%.

Regarding `CS(=O)(=O)N(CC(=O)NCc1ccncc1)Cc1ccc(Cl)cc1`, the inhibition is 0%. Consider `COCCSc1nnc(NC(=O)CSCc2ccccc2)s1`, for which the inhibition is 0%. Turning to `NC(=O)NC(c1ccccc1)c1ccccc1F` (stereo not given), the inhibition was 3%. `Nc1nnc(-c2ccccc2)c(-c2ccccc2)n1`: the inhibition is 0%. In the case of `CCOCCCNC(=O)CCNS(=O)(=O)c1ccc(C)cc1`, the inhibition was 2%. Then `Cc1ccc(S(=O)(=O)CC2CSc3nnc(C)c(=O)n32)cc1` (stereo not given), with 0%. For the compound `Cc1cccn2c(=O)c3cc(C#N)c(=NC(=O)c4ccncc4)n(Cc4ccco4)c3nc12`, the inhibition was 0%. The figure for `CC1CCCC(NC(=O)CSc2ncccc2C(=O)O)C1C` (stereo not given) is 0%. With `Clc1ccc(Cc2nn3c(-c4ccncc4)nnc3s2)cc1`, the inhibition is 0%. Consider `CCOc1cc(C2C(C#N)=C(N)Oc3n[nH]c(CC)c32)ccc1OCCN1CCOCC1` (stereo not given), for which the inhibition was 0%. Then `O=C(Cn1cnc2c(nnn2-c2ccc(F)cc2)c1=O)N1CCCc2ccccc21`, with 0%; and `CCOC(=O)c1ccc(NS(=O)C23CC4CC(CC(C4)C2)C3)cc1` (stereo not given), with 8%; and `Cc1ccc2c(c1)CCCN2C(=O)C1CCCO1` (stereo not given), with 5%. The figure for `O=C(Nc1ccc(N2CCOCC2)c(Cl)c1)c1ccc(Br)o1` is 0%.

For the compound `O=C(O)C1CC(=O)N(Cc2ccccc2)C1` (stereo not given), the inhibition was 1%. Then `Cc1ccc(-c2cc(C(=O)Nc3cc(C)ccc3C)[nH]n2)c(O)c1`, with 0%. Then `CCOCC(=O)Nc1c(C(=O)Nc2ccc(OC)cc2OC)oc2ccccc12`, with 0%. Take `CC(=O)Oc1cccc(/C=c2\sc3nc(-c4ccco4)nn3c2=O)c1`: the inhibition was 8%.

A word on the inhibition: it is the percentage by which the read-out fell short of the control.
